Experiments:
Details in all cases: concentration: 1 μM, replicates: in singlicate; n = 1
[1] = system: CSK
[2] = system: CSNK1A1L
[3] = system: CSNK1A1
[4] = system: CSNK1D
[5] = system: CSNK1E
[6] = system: CSNK1G1
[7] = system: CSNK1G2
[8] = system: CSNK1G3
[9] = system: CSNK2A1
[10] = system: CSNK2A2
[11] = system: T1, CTK
T1 construct: gene MATK

[12] = system: DAPK1
[13] = system: DAPK2
[14] = system: DAPK3
[15] = system: T2, DCAMKL1
T2 construct: gene DCLK1

[16] = system: T3, DCAMKL2
T3 construct: gene DCLK2

[17] = system: T4, DCAMKL3
T4 construct: gene DCLK3

[18] = system: DDR1
[19] = system: DDR2
[20] = system: T5, DLK
T5 construct: gene MAP3K12
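Also: KINOMEscan kinase panel screen.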

Structure (SMILES)	%Inh [1]	%Inh [2]	%Inh [3]	%Inh [4]	%Inh [5]	%Inh [6]	%Inh [7]	%Inh [8]	%Inh [9]	%Inh [10]	%Inh [11]	%Inh [12]	%Inh [13]	%Inh [14]	%Inh [15]	%Inh [16]	%Inh [17]	%Inh [18]	%Inh [19]	%Inh [20]
COc1ccc(Nc2nccc(NCCNC(=O)Nc3cc(C)ccc3C)n2)cc1 [GSK1379899]	0%	1%	0%	4%	22%	0%	0%	15%	1%	0%	4%	0%	0%	0%	0%	0%	0%	9%	0%	10%
Cc1cccc2c(-c3ccncn3)c(-c3ccc(F)cc3)nn12 [GW515532]	0%	0%	50%	81%	100%	14%	0%	99.9%	1%	0%	0%	6%	0%	0%	0%	0%	1%	43%	16%	25%
Cc1ccc(NC(=O)Nc2ccccc2)cc1-c1ccc(C(=O)Nc2ccncc2)cc1 [GSK1398471]	2%	0%	0%	13%	24%	11%	13%	29%	6%	7%	0%	3%	3%	9%	10%	0%	24%	95%	38%	9%
Cc1ccc(NC(=O)Nc2ccccc2F)cc1-c1ccc(C(=O)Nc2ccncc2)cc1 [GSK1398477]	0%	20%	0%	12%	16%	18%	32%	28%	19%	18%	0%	0%	17%	0%	0%	40%	26%	97%	55%	0%
CNc1cc(-c2ccc3c(N)n[nH]c3c2)nc(N)n1 [GSK2224810]	4%	0%	8%	9%	12%	7%	0%	28%	19%	22%	0%	18%	17%	37%	16%	0%	28%	0%	13%	29%
Cc1nccc(-c2c(-c3ccc(F)cc3)ncn2CCCN2CCOCC2)n1.Cl [SB-282975]	0%	21%	51%	95.6%	88%	4%	6%	2%	1%	9%	0%	0%	99.3%	0%	0%	2%	3%	0%	0%	0%
Cc1ccc(NC(=O)Nc2ccc(Cl)cc2)cc1-c1ccc(C(=O)Nc2ccncc2)cc1 [GSK1398472]	0%	1%	0%	6%	26%	2%	7%	36%	0%	0%	0%	16%	0%	15%	18%	0%	0%	99.8%	64%	0%
c1ccc(-c2ccnc3[nH]ccc23)cc1 [SB-693578]	0%	20%	0%	1%	42%	90.3%	0%	5%	0%	0%	0%	0%	0%	19%	16%	0%	0%	23%	26%	37%
COc1cccc(C2=C(Nc3cc(Cl)c(O)c(Cl)c3)C(=O)NC2=O)c1 [SB-390767]	0%	5%	0%	13%	24%	100%	0%	25%	0%	0%	10%	0%	0%	17%	11%	0%	26%	96.1%	18%	0%
O=C(Nc1n[nH]c2cc(-c3ccsc3)ccc12)C1CC1 [SB-732932]	0%	17%	0%	0%	0%	24%	0%	0%	29%	52%	32%	4%	41%	40%	0%	0%	74%	0%	0%	0%
CCCCc1nn2ncccc2c1-c1ccnc(NC2CC2)n1 [GW684374]	2%	0%	18%	90.1%	92.4%	0%	0%	25%	0%	5%	0%	20%	0%	12%	0%	0%	0%	67%	23%	35%
Cn1cncc1C(=O)NC1CCN(c2ccnc(Nc3ccc(F)cc3)n2)C1 (stereo not shown) [GSK1379717]	9%	0%	0%	0%	0%	0%	0%	17%	0%	0%	0%	13%	0%	5%	0%	0%	0%	7%	0%	0%
Cc1cnc(N)c(/C=C/c2cncc(C(=O)NCCc3ccc(Cl)cc3Cl)c2)c1.Cl [GSK190937]	0%	0%	0%	34%	20%	24%	2%	3%	0%	0%	0%	10%	7%	11%	4%	0%	23%	–	79%	25%

Source: PMC5540273 (PLoS ONE, 2017)
